# Reference: PubChem BioAssay AID651558 (National Center for Advancing Translational Sciences (NCATS), 2012)
# About 480 (40%) of roughly 1,200 compounds were called active. Inconclusive results (about 29%) are left out. Calls come from the whole dose curve; as a rule, active = well fitted inhibition curve with a large enough effect; inconclusive = small, poorly fitted or top-dose-only effect; inactive = no such curve, though single readings can be large or run the other way. This is one part of the list.
# Test: qHTS Assay to Find Inhibitors of Chronic Active B-Cell Receptor Signaling: Hit Validation in Primary Screen; note: nearly all actives have a fitted effect of over 75% in size
# Conditions: ABC-DLBCL IkB-luc/CBR ratio luminescence, 4 h; series mostly up to 46.1 µM
# In short: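 TMD8 ABC-DLBCL cells carrying doxycycline-inducible IkBa-green luciferase fusion and free red luciferase, 0.5% FBS, dosed 46 uM–3 nM with doxycycline for 4 h at 37C. Green/red luminescence ratio normalized to basal and 10 uM MG-132.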
# Potency is the fitted concentration of half-maximal effect.
row,SMILES,Potency
1,O=C(c1ccc(Cl)cc1)c1cc([N+](=O)[O-])ccc1N1CCOCC1,5800 nM (active)
2,CCOCCCNC(=O)c1ccc2c(c1)N=C(CC)c1cc(Br)ccc1S2,259 nM (active)
3,CCc1cc2c(SCC(=O)NC3CC3)ncnc2s1,inactive
4,O=C(c1cc([N+](=O)[O-])ccc1N1CCOCC1)N1CCN(c2ccccc2)CC1,3260 nM (active)
5,O=C(Nc1ncc(Cc2ccc(SC(F)F)cc2)s1)c1ccc(OC(F)F)cc1,651 nM (active)
6,CC(C)n1c(SCC(=O)Nc2ccccc2)nc2c1c(=O)n(C)c(=O)n2C,18400 nM (active)
7,COc1ccc(C(=O)Nc2ccc(-n3nncc3-c3ccc(OC)c(OC)c3)cc2)cc1,2060 nM (active)
8,CN(C)c1nc(=Nc2cccc(Cl)c2)ss1,20600 nM (active)
9,O=C(CSc1cccc[n+]1[O-])c1ccc(Cl)s1,inactive
10,CN(CC(=O)Nc1ccc2c(c1)OCCO2)Cc1nc2ccccc2c(=O)[nH]1,inactive
11,O=C(N/N=C/c1ccc(O)cc1)c1[nH]c2ccc(Br)cc2c1-c1ccccc1,1300 nM (active)
12,COc1cc2c(cc1OC)-c1cc(NC3CCCCCC3)nc(=O)n1CC2,9200 nM (active)
13,CCOc1ccc2nc(NS(=O)(=O)Cc3ccccc3)sc2c1,inactive
14,CCOc1cc(C(=O)N/N=C/C2CC=CCC2)cc(OCC)c1OCC (stereo not drawn),inactive
15,C/C(=N\NC(N)=S)c1cc(-c2ccccc2)c(-c2ccccc2)s1,inactive
16,CCOC(=O)c1ccc(NC(=O)Nc2ccon2)cc1,2310 nM (active)
17,COc1ccc(/C=N/NC(=O)c2[nH]c3ccc(Br)cc3c2-c2ccccc2)cc1,231 nM (active)
18,CCc1ccc(N2CC(C(=O)OCC(=O)Nc3ccccc3C)CC2=O)cc1 (stereo not drawn),inactive
19,C=CCn1c(O)c(N=NC(=S)Nc2ccccc2C)c2cc(S(=O)(=O)N3CCOCC3)ccc21,inactive
20,C/C(=N\NC(=O)c1ccc(F)cc1)c1ccccn1,inactive
21,CCCSc1nc(C)c(C(C)=O)cc1C#N,16400 nM (active)
22,O=S1(=O)[C@H]2C[C@H](CO)O[C@@]2(CO)CN1Cc1ccc(-c2cccc(Cl)c2)cc1,inactive
23,O=C(NN=C1CCCC1)c1[nH]c2ccc(Cl)cc2c1-c1ccccc1,13000 nM (active)

row,SMILES,Potency
1,COc1cc(NC(=O)COC(=O)Cc2ccc(-c3ccccc3)cc2)cc(OC)c1,inactive
2,O=C(/C=C\c1ccco1)Nc1cc([N+](=O)[O-])ccc1F,1840 nM (active)
3,Cc1c(C(=O)N/N=C/c2ccc(Cl)cc2)[nH]c2ccc(Cl)cc12,731 nM (active)
4,COc1cc2c(cc1OC)-c1cc(NC3CCCCC3)nc(=O)n1CC2,23100 nM (active)
5,O=C(Nc1ncc(Cc2ccc(SC(F)F)cc2)s1)c1ccccc1,18400 nM (active)
6,COc1ccc(-c2c/c(=N\c3nc(-c4ccccc4)c(C)s3)c3ccccc3o2)cc1O,8200 nM (active)
7,O=C(COc1ccccc1-c1ccccc1)N/N=C/c1ccc2ccccc2c1,651 nM (active)
8,Fc1cccc2sc(Nc3nnc(-c4ccccc4)o3)nc12,130 nM (active)
9,CN(C)NC(=S)NC(=O)C12CC3CC(CC(C3)C1)C2,inactive
10,CCCC1=Nc2cc(C(=O)NCCCOCC)ccc2Sc2ccccc21,1030 nM (active)
11,NC(=S)NN=C1c2ccccc2-c2ccccc21,inactive
12,Cc1ccc(S(=O)(=O)N2CCN(C(=O)CSc3n[nH]c(N)n3)CC2)c(C)c1,inactive
13,CCN(CC(=O)NCc1ccc(F)cc1)C(=O)/C=C/c1ccc(OC)c(S(=O)(=O)NC(C)C)c1,18400 nM (active)
14,CC(=O)Nc1ccc(S(=O)(=O)NCC(=O)OC(C)c2ccccc2Cl)cc1 (stereo not drawn),inactive
15,CCN(CC(=O)Nc1cc(Cl)ccc1C)C(=O)C1CC1,inactive
16,COc1ccc(/C=C/C(=O)Nc2ccc(-n3nncc3-c3ccc(OC)c(OC)c3)cc2)cc1OC,2310 nM (active)
17,CC1CCCCN1C(=S)NC(=O)c1cccs1 (stereo not drawn),inactive
18,COc1ccc(N=N/C(=C\O)C(=O)c2ccco2)cc1,inactive
19,COCCCNC(=O)C[C@H]1C[C@H](C(=O)N2CCCCC2)[C@@]2(C)c3[nH]c4ccc(Cl)cc4c3CCN2C1=O,inactive
20,Cc1onc(-c2ccccc2)c1-c1nc2cc(Cl)ccc2c(=O)o1,2310 nM (active)
21,CCCc1nnc(NC(=O)CCC(=O)NCCc2ccc(OC)c(OC)c2)s1,inactive
22,COc1cccc(-c2nnc(Nc3nc4c(F)cccc4s3)o2)c1,326 nM (active)
23,CCN(CC)c1ccc2cc(-c3nc4ccccc4n3C)c(=O)oc2c1,580 nM (active)

row,SMILES,Potency
1,O=C(Nc1ccc([N+](=O)[O-])cc1)Nc1ccon1,8200 nM (active)
2,Cc1ccc(C(=O)Nc2ncc(Cc3ccc(SC(F)F)cc3)s2)cc1,1300 nM (active)
3,C(=N\Nc1nc2ccccc2s1)/c1ccccn1,14600 nM (active)
4,C[C@]12CCC(=O)C=C1CC[C@@H]1[C@@H]2[C@@H](O)C[C@@]2(C)[C@H]1CC[C@]2(O)C(=O)CO,inactive
5,COc1ccccc1N1CCN(C(=O)c2cc(=O)c3cc(C)cc(C)c3o2)CC1,1030 nM (active)
6,CCOc1cccc(/C=C/c2ccc3cccc(O)c3n2)c1OC,inactive
7,Nc1nc(SCc2nc(-c3ccccc3)no2)[nH]c(=O)c1-c1ccccc1,20600 nM (active)
8,CCCC1=Nc2cc(C(=O)NCCCOC(C)C)ccc2Sc2ccccc21,20600 nM (active)
9,O=C(/C=C/c1cccc(Cl)c1)c1nc2ccccc2[nH]1,20600 nM (active)
10,CCOc1ccc2c(c1)OC(c1ccc(OC)cc1)(C(F)(F)F)NC2=O (stereo not drawn),11600 nM (active)
11,O=[N+]([O-])c1cc(F)c2cccnc2c1O,inactive
12,Cc1ccc(/C=N/NC(=O)COc2ccccc2-c2ccccc2)cc1,291 nM (active)
13,CC[C@]12c3[nH]c4cc(CCC(=O)N(C)C)ccc4c3CCN1C(=O)[C@@H](CC(=O)NC/C=C(\C)CCC=C(C)C)C[C@@H]2C(=O)N1CCN(C(=O)c2ccco2)CC1,inactive
14,Cc1[nH]n(C(N)=S)c(=O)c1N=Nc1cccc(Cl)c1,inactive
15,COc1ccc(-c2noc(CSc3nc(N)c(-c4ccccc4)c(=O)[nH]3)n2)cc1,8200 nM (active)
16,CCOc1ccc(S(=O)(=O)Nc2ccc3oc(C)c(C(=O)OCCOC)c3c2)cc1,8200 nM (active)
17,O=C(N/N=C/c1ccccc1)c1[nH]c2ccc(Br)cc2c1-c1ccccc1,517 nM (active)
18,Cc1cc(C)c2nc3sc(C(=O)N4CCOCC4)c(N)c3cc2c1,1460 nM (active)
19,CCCC(=O)Nc1ncnc2c1ncn2[C@@H]1O[C@@H]2COP(=O)(O)O[C@H]2[C@H]1OC(=O)CCC,inactive
20,COc1cc(C(=O)NC2CCN(Cc3nnnn3Cc3ccc(F)cc3)CC2)cc(OC)c1OC,inactive
21,Nc1ncnc2c1ncn2[C@@H]1O[C@H](CNCc2ccc(-c3cc(C(F)(F)F)ccc3Cl)o2)[C@@H](O)[C@H]1O,inactive
22,CCOc1ccc(C(=O)c2cc([N+](=O)[O-])ccc2N2CCOCC2)cc1,116 nM (active)
